In PubChem BioAssay AID1645838 (ICCB-Longwood Screening Facility, Harvard Medical School, 2021) one finds z-score, cell count and outcome data, which are given here for 23 compounds.

This experiment is described as follows: modulators of mitochondrial supercomplex assembly, cell-based, luminescence, Hoechst nuclei count (AID 1645838).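 For all read-outs here: control cybrid cells.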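 For z-score: higher means more mitochondrial supercomplex formation.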 Conditions: Cells, luminescence/Hoechst cell count ratio, supercomplex reporter; for z-score: stronger effect = higher value; for cell count: measured here: cell number, Hoechst nuclei count.
The mark [1] stands for this setting: library stock concentration (final well concentration not given) 80 uM.
Where [2] appears, read: library stock concentration (final well concentration not given) 400 uM.
The mark [3] stands for this setting: library stock concentration (final well concentration not given) 2 mM.
[4] abbreviates: library stock concentration (final well concentration not given) 10 mM.
The mark [5] stands for this setting: library stock concentration (final well concentration not given) 46 uM.
The mark [6] stands for this setting: library stock concentration (final well concentration not given) 278 uM.
Setting [7] is: library stock concentration (final well concentration not given) 1.67 mM.

“And” between values parts separate entries of the source, which are not always exact repeats. Equal values may be shown once. Hit rate of the full screen: of about 2,000 compounds, about 100 (5%) were called active. Cut-off read from the data, not from the text of the source: active = z-score above about 2; inactive = the rest. The entries come from a sample that favours actives as a whole.

In the case of `CCCCCCCCCCCCCCCC(=O)SCCOP(=O)([O-])OCC[N+](C)(C)C`, the z-score is 0.0631 (inactive) and the cell count is 5610.

Take `CCC1C(=O)N(C)c2cnc(Nc3ccc(C(=O)NC4CCN(C)CC4)cc3OC)nc2N1C1CCCC1` (stereo not given): the outcome was “inactive; censored for cell count” (library stock 80 µM), “inactive; censored for cell count” (library stock 400 µM), “inactive; censored for cell count” (library stock 2 mM) and “inactive; censored for cell count” (library stock 10 mM).

With `COc1cc(C(=O)NC2CCN(C)CC2)ccc1Nc1ncc2c(n1)N(C1CCCC1)C(C)CC(=O)N2C` (stereo not given), where the note is “library stock 10 mM”, the outcome was “inactive; censored for cell count”. Also, the z-score under setting [1] was -0.18 (inactive), the z-score under setting [2] was -0.538 (inactive) and the z-score under setting [3] is -0.076 (inactive). Further, the cell count is, setting by setting: under setting [1], 4460; under setting [2], 4710; under setting [3], 4310.

As to `COc1cc(C(=O)N2CCC(N3CCN(C)CC3)CC2)ccc1Nc1ncc2c(n1)N(C)c1ccccc1C(=O)N2C`, the z-score under setting [1] is -0.05 (inactive), the z-score under setting [2] was 0.293 (inactive), the z-score under setting [3] was 2.34 (active) and the z-score under setting [4] was 4.4 (active). The cell count under setting [1] came to 4870, the cell count under setting [2] was 4880, the cell count under setting [3] worked out at 4160 and the cell count under setting [4] is 3320.

Take `CCCCC[C@@H](O)/C=C/[C@@H]1[C@H](C/C=C\CCCC(=O)O)[C@@H](O)C[C@H]1O`: the z-score is -0.594 (inactive) and the cell count stood at 5750.

With `COCCOc1ccc2c(c1)ncn2-c1ccc2cccc(N3CCC(N)CC3)c2n1`, the outcome (library stock 10 mM) was “inactive; censored for cell count”. The z-score runs as follows: under setting [1], 1.84 (inactive); under setting [2], 2.21 (active); under setting [3], 2.12 (active). In addition, the cell count was 4940 under setting [1], 5070 under setting [2] and 4020 under setting [3].

As to `CCCCC[C@H](O)CC[C@@H]1[C@@H](C/C=C\CCCC(=O)O)[C@@H](O)C[C@H]1O`, the z-score is -1.49 (inactive) and the cell count turned out to be 6030.

As to `CCCCC[C@H](O)/C=C/[C@@H]1[C@H](CCCCCCC(=O)O)[C@@H](O)C[C@H]1O`, the z-score is 0.0726 (inactive) and the cell count is 4940.

On to `CCN(CC)c1ccc(C2=C(Cl)C(=O)c3ncccc3C2=O)cc1`, for which the z-score is -0.697 (inactive) and the cell count is 3780.

As to `c1ccc2c(Oc3nc(Nc4ccc(N5CCOCC5)cc4)c4ncn(C5CCCCC5)c4n3)cccc2c1`, the z-score is -0.437 (inactive) and the cell count stood at 5560.

As for `Cc1cc(N2CCOCC2)ccc1Nc1nc(NC2CCCCC2)c2[nH]cnc2n1`, the z-score was -0.914 (inactive) under setting [5], -0.363 (inactive) under setting [6], 3.33 (active) under setting [7] and 3.68 (active) under setting [4]. Moreover, the cell count was determined as 7450 under setting [5], 5730 under setting [6], 2040 under setting [7] and 2130 under setting [4].

Turning to `c1nc2nc(Nc3ccc(N4CCOCC4)cc3)nc(NC3CCCCC3)c2[nH]1`, the outcome is “inactive; censored for cell count” (library stock 2 mM) and “inactive; censored for cell count” (library stock 10 mM). For the same compound, the z-score was -0.0131 (inactive) under setting [1] and 1.19 (inactive) under setting [2]. In addition, the cell count runs as follows: under setting [1], 4690; under setting [2], 2200.

As for `NC(N)=NN=Cc1ccc(Cl)c(Cl)c1`, the z-score by setting is: under setting [1], -0.108 (inactive); under setting [2], 0.196 (inactive); under setting [3], -0.953 (inactive); under setting [4], -0.658 (inactive). Moreover, the cell count under setting [1] was 5310, the cell count under setting [2] is 4750, the cell count under setting [3] is 4910 and the cell count under setting [4] was 4260.

With `CCCCC[C@H](O)/C=C/[C@H]1[C@H](O)CC(=O)[C@@H]1CCCCCCC(=O)NCCO`, the z-score is 0.115 (inactive) and the cell count was found to be 5420.

Consider `NC1=NC(=O)/C(=C/c2ccc(O)cc2)S1`, for which the z-score was 0.333 (inactive) and the cell count was 5020.

For `CCCCCCCC/C=C\CCCCCCCC(=O)OCC(O)COP(=O)(O)O` (stereo not given), the z-score is -0.58 (inactive) and the cell count amounted to 5650.

Regarding `O=C(O)CCC/C=C\C[C@@H]1[C@@H](/C=C/[C@@H](O)COc2cccc(C(F)(F)F)c2)[C@H](O)C[C@@H]1O`, the z-score was -0.654 (inactive) and the cell count was determined as 5730.

Consider `Cc1ccc(COC(=O)N2CCC(CNc3ncccn3)C(F)C2)cc1` (stereo not given), for which the z-score is -0.136 (inactive) under setting [1], 0.087 (inactive) under setting [2], -0.148 (inactive) under setting [3] and -0.243 (inactive) under setting [4]. Further, the cell count was 5400 under setting [1], 5130 under setting [2], 5140 under setting [3] and 5210 under setting [4].

`CCCS(=O)(=O)Nc1ccc(F)c(C(=O)c2c[nH]c3ncc(-c4ccc(Cl)cc4)cc23)c1F`: the z-score under setting [1] is -0.652 (inactive) and -0.181 (inactive); the z-score under setting [2] was -0.587 (inactive) and -0.185 (inactive); the z-score under setting [3] was -0.572 (inactive) and -0.608 (inactive); the z-score under setting [4] is 0.969 (inactive) and -0.885 (inactive). The cell count was 4780 and 6010 under setting [1]; 4780 and 5900 under setting [2]; 4410 and 5850 under setting [3]; 2140 and 5020 under setting [4].

In the case of `O=C(O)c1ccc(-c2c[nH]c3ncc(-c4ccccc4)cc23)cc1C1CCCC1`, the z-score was -0.226 (inactive) under setting [5], -0.179 (inactive) under setting [6], -0.154 (inactive) under setting [7] and 2.58 (active) under setting [4]. For the same compound, the cell count reads like this: under setting [5], 6280; under setting [6], 6090; under setting [7], 5580; under setting [4], 1970.

On to `Cn1cc(C=C2C(=O)Nc3cccnc32)c2ccccc21`, for which the z-score reads like this: under setting [1], -0.136 (inactive); under setting [2], -0.0135 (inactive); under setting [3], -0.221 (inactive); under setting [4], -0.519 (inactive). The cell count by setting is: under setting [1], 5300; under setting [2], 5320; under setting [3], 5410; under setting [4], 4520.

For `Cn1c(SCC(=O)N2CCCC2C(=O)Nc2ccccc2-c2ccccc2)nc2ccccc21` (stereo not given), the z-score was -0.422 (inactive) under setting [1], -0.389 (inactive) under setting [2], -0.142 (inactive) under setting [3] and -0.283 (inactive) under setting [4]. Besides, the cell count under setting [1] was found to be 5510, the cell count under setting [2] came to 5800, the cell count under setting [3] was determined as 5780 and the cell count under setting [4] amounted to 5710.

On to `CC(C)CCOc1ccc(NC(=S)Nc2ccc(OCCC(C)C)cc2)cc1`, for which the z-score is -0.0536 (inactive) and the cell count came out at 5220.
